This note sets out measurements from paper PMC5700166.

Common to all, as to experiment: protein-binding microarray (PBM); PBM: ~300 nM protein, 6 mM HEPES pH 7.8, 80 mM KCl, 0.5 mM EDTA, 0.5 mM EGTA, 6% glycerol, 35 ng/ul poly-dIdC, 1% milk, 1 h, room temperature; Ap Aiptasia and Nv Nematostella (sea anemones) / Co Capsaspora / Aq Amphimedon (sponge) / Dm Drosophila / Hu human; RHD is the Rel homology domain; high values mean tight binding
Common to all, as to conditions: dsDNA, one strand shown

One assay has as its target T1, GST-Ap-NF-kB RHD (Exaiptasia pallida (Aiptasia), UniProt A0A913YAJ5 2-422).
T1 sequence: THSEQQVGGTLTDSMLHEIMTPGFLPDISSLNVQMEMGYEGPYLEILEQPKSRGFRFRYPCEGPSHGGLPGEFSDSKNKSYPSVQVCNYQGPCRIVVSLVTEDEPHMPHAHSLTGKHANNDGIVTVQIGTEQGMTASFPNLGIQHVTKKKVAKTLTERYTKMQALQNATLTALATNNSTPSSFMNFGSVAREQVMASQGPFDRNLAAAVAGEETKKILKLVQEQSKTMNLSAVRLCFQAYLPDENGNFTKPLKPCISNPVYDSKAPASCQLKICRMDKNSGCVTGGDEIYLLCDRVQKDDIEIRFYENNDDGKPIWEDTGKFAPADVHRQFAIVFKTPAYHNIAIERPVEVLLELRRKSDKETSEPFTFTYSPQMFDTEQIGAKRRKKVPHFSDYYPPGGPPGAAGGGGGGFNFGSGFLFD

Assay [1] addresses T2, GST-Nv-NF-kB (Cys allele) (Nematostella vectensis, UniProt E5G601 2-411).
T2 sequence: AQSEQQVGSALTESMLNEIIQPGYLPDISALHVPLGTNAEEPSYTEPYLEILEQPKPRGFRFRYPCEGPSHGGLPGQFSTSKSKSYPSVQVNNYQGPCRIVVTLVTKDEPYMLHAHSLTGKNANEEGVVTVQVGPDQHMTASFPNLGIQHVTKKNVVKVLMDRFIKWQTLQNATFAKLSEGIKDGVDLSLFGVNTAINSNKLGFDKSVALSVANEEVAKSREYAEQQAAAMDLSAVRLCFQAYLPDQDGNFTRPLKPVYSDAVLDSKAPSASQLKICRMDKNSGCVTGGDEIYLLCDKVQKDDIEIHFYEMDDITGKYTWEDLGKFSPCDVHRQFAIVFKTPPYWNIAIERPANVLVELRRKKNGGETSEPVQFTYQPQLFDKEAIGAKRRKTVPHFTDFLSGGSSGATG

Assay [2] has as its target T3, GST-Nv-NF-kB (Ser allele) (Nematostella vectensis, UniProt A7UNT2 2-411).
T3 sequence: T2 sequence with Q21R, C66S, S207N, E215Q, V217A, E225K, A268E, D399E

The target of the next assay is T4, GST-Co-NF-kB (Capsaspora owczarzaki, UniProt F1ARL5 200-546).
T4 sequence: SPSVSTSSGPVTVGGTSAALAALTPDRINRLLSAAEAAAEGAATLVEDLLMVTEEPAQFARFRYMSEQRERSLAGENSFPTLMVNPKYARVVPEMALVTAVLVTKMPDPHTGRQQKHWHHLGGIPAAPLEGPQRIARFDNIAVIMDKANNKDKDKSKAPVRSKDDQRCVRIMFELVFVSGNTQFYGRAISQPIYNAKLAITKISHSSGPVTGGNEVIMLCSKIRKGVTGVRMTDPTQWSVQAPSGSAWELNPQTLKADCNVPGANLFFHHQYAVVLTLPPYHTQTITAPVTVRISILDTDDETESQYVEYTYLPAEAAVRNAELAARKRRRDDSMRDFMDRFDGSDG

Another assay deals with T5, GST-Dm-Relish (Drosophila melanogaster, UniProt Q94527 99-473).
T5 sequence: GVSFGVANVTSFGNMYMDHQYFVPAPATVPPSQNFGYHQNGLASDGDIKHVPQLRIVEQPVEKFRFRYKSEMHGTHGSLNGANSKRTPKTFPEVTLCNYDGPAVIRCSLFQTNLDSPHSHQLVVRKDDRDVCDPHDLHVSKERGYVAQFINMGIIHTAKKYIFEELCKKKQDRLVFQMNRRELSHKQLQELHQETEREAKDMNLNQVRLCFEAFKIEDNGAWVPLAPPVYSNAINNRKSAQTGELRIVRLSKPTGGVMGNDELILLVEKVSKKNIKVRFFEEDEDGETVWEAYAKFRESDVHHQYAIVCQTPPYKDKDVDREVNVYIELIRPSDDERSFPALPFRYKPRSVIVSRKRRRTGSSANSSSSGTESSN

Another assay addresses T6, GST-Aq-NF-kB (Amphimedon queenslandica, UniProt A9Y5G7 2-389).
T6 sequence: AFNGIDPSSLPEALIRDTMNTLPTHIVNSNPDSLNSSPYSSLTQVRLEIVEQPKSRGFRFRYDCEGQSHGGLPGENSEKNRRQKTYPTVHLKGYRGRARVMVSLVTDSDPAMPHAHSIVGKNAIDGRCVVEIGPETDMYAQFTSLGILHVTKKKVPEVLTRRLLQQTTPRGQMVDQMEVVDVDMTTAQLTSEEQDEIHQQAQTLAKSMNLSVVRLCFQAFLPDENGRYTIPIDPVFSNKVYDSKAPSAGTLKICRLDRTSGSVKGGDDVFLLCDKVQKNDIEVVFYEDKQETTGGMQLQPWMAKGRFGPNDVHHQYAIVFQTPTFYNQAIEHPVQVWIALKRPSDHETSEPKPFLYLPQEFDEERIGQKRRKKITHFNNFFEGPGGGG

For the next assay, the target named is GST-Hu-p50 (Homo sapiens, UniProt P19838 7-356).

Changes are numbered by the printed parent chain.

Sequence of GST-Hu-p50 (P19838 7-356): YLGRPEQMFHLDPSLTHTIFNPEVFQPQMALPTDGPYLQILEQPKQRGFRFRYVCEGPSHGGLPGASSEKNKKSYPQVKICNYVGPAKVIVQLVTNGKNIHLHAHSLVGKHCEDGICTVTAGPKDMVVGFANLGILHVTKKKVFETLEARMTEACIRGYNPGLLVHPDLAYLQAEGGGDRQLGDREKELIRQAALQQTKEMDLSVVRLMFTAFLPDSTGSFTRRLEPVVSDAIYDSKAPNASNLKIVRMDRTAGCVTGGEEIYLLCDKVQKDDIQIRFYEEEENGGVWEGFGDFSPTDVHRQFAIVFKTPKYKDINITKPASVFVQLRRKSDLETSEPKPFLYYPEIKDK

With “CCGATTAACATCAAATTATCCCCTGATGTTAATCGGGTCTTGATTCGCTTGACGCTGCTG”, the binding signal with GST-Ap-NF-kB RHD turned out to be 6.03 z-score; in assay [1], 6.6 z-score; in assay [2] it was 8.6 z-score; in the assay with GST-Co-NF-kB it was 6.1 z-score; with GST-Dm-Relish it was 3.57 z-score; with GST-Aq-NF-kB it was 5.25 z-score. This sequence came in with a binding signal in the assay with GST-Hu-p50 of 5.28 z-score.
As to “CCGATTAACATCAGGGGGAATGATGATGTTAATCGGGTCTTGATTCGCTTGACGCTGCTG”, the binding signal with GST-Ap-NF-kB RHD came to 6.17 z-score; in assay [1] it was 7.14 z-score; in assay [2], 7.16 z-score; with GST-Co-NF-kB, 6.6 z-score; with GST-Dm-Relish, 3.1 z-score; in the assay with GST-Aq-NF-kB, 4.98 z-score. This sequence had a binding signal with GST-Hu-p50 of 5.4 z-score.
Take “CCGATTAACATCACCCTTTTCCCTGATGTTAATCGGGTCTTGATTCGCTTGACGCTGCTG”: the binding signal worked out at 2.88 z-score in the assay with GST-Ap-NF-kB RHD; 3.25 z-score in assay [1]; 5.61 z-score in assay [2]; 4.6 z-score with GST-Co-NF-kB; 1.52 z-score with GST-Dm-Relish; 2.91 z-score with GST-Aq-NF-kB. The same sequence displayed a binding signal in the assay with GST-Hu-p50 of 2.59 z-score.
As to “CCGATTAACATCAAAATCCCAGTTGATGTTAATCGGGTCTTGATTCGCTTGACGCTGCTG”, the binding signal with GST-Ap-NF-kB RHD was 1.67 z-score; in assay [1] it was 1.47 z-score; in assay [2], 1.74 z-score; with GST-Co-NF-kB, 1.27 z-score; with GST-Dm-Relish, 5.96 z-score; with GST-Aq-NF-kB, 1.75 z-score. In addition, the binding signal in the assay with GST-Hu-p50 amounted to 1.82 z-score.
Turning to “CCGATTAACATCATAATCCCCCATGATGTTAATCGGGTCTTGATTCGCTTGACGCTGCTG”, the binding signal was 7.75 z-score in the assay with GST-Ap-NF-kB RHD; 6.81 z-score in assay [1]; 7.45 z-score in assay [2]; 6.17 z-score with GST-Co-NF-kB; 5.67 z-score with GST-Dm-Relish; 5.96 z-score with GST-Aq-NF-kB. Moreover, in the assay with GST-Hu-p50, the binding signal stood at 6.67 z-score.
As for “CCGATTAACATCAGGGGAAATTATGATGTTAATCGGGTCTTGATTCGCTTGACGCTGCTG”, the binding signal in the assay with GST-Ap-NF-kB RHD is 8.88 z-score; in assay [1], 10.5 z-score; in assay [2], 12.1 z-score; with GST-Co-NF-kB it was 9.24 z-score; with GST-Dm-Relish, 6.62 z-score; in the assay with GST-Aq-NF-kB, 7.99 z-score. Besides, in the assay with GST-Hu-p50, the binding signal worked out at 6.95 z-score.
Consider “CCGATTAACATCAAAATCCCCCTTGATGTTAATCGGGTCTTGATTCGCTTGACGCTGCTG”, for which the binding signal with GST-Ap-NF-kB RHD is 10.1 z-score; in assay [1], 10.7 z-score; in assay [2], 12.1 z-score; with GST-Co-NF-kB it was 6.3 z-score; in the assay with GST-Dm-Relish it was 10.2 z-score; with GST-Aq-NF-kB, 8.68 z-score. Further, the binding signal with GST-Hu-p50 was 8.9 z-score.
On to “CCGATTAACATCAGGGAATAACCTGATGTTAATCGGGTCTTGATTCGCTTGACGCTGCTG”, for which the binding signal came out at 4.4 z-score with GST-Ap-NF-kB RHD; 6.79 z-score in assay [1]; 6.75 z-score in assay [2]; 2.13 z-score with GST-Co-NF-kB; 8.23 z-score with GST-Dm-Relish; 7.2 z-score with GST-Aq-NF-kB. In addition, the binding signal with GST-Hu-p50 came to 5.21 z-score.
For the sequence “CCGATTAACATCAGGGGAACGGATGATGTTAATCGGGTCTTGATTCGCTTGACGCTGCTG”, the binding signal in the assay with GST-Ap-NF-kB RHD was determined as 4.83 z-score; in assay [1], 5.28 z-score; in assay [2] it was 6.1 z-score; with GST-Co-NF-kB, 4.35 z-score; with GST-Dm-Relish, 1.58 z-score; with GST-Aq-NF-kB, 3.47 z-score. The same sequence yielded a binding signal in the assay with GST-Hu-p50 of 3.91 z-score.
“CCGATTAACATCAAAACACTCCCTGATGTTAATCGGGTCTTGATTCGCTTGACGCTGCTG”: the binding signal in the assay with GST-Ap-NF-kB RHD came out at 2.25 z-score; in assay [1] it was 3.3 z-score; in assay [2] it was 2.69 z-score; with GST-Co-NF-kB, 2.06 z-score; with GST-Dm-Relish, 1.28 z-score; with GST-Aq-NF-kB, 4.45 z-score. In the assay with GST-Hu-p50, this sequence had a binding signal of 2.59 z-score.
With “CCGATTAACATCAGAGCCCCCCCTGATGTTAATCGGGTCTTGATTCGCTTGACGCTGCTG”, the binding signal with GST-Ap-NF-kB RHD is 4.71 z-score; in assay [1], 3.96 z-score; in assay [2], 3.31 z-score; with GST-Co-NF-kB, 3.1 z-score; in the assay with GST-Dm-Relish, 4.58 z-score; with GST-Aq-NF-kB, 4.2 z-score. In the assay with GST-Hu-p50, this sequence displayed a binding signal of 3.47 z-score.
Turning to “CCGATTAACATCAGGGGATGCACTGATGTTAATCGGGTCTTGATTCGCTTGACGCTGCTG”, the binding signal was found to be 4.3 z-score with GST-Ap-NF-kB RHD; 4.83 z-score in assay [1]; 6.02 z-score in assay [2]; 2.97 z-score with GST-Co-NF-kB; 9.57 z-score with GST-Dm-Relish; 5.85 z-score with GST-Aq-NF-kB. The sequence further had a binding signal in the assay with GST-Hu-p50 of 4.77 z-score.
